Bioassay records deposited in PubChem by National Center for Advancing Translational Sciences (NCATS).
Rows were chosen to be rich in hits. Some 0.81% of all compounds tested hit in one or more screens of this group.
TRHR agonist = qHTS for Small Molecule Agonists and Allosteric Enhancers of Human TRH Receptor: Primary Screen for Agonists; activation, % at 2 µM; 360,000 tested, 0.18% active; TRHR cells, calcium flux fluo-8, FDSS agonist mode; Thyrotropin-releasing hormone receptor (Homo sapiens), P34981; in the data active means activation above about 30%; further: 0% is about no effect
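Steps: seed TRHR cells overnight; add fluo-8 no-wash Ca dye, RT 30 min–1.5 h; record 10 s baseline; pin-transfer compounds; monitor fluorescence 1 cycle/s for the agonist window. Calcium increases flag candidate agonists.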
TRPML1 inh = qHTS for Inhibitors of the Human Mucolipin Transient Receptor Potential 1 (TRPML1). 390,000 tested, 0.02% active. activity change, negative = inhibition, % (no concentration beside the values). Mucolipin-1 (Homo sapiens), Q9GZU1. TRPML1-inducible cells, Ca2+ dye fluorescence, FDSS; stronger effect = lower value; inhibition of EC80 agonist-evoked calcium signal; in the data active means activity change below about -50%; inconclusive means between about -30% and that limit;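 further: stimulus is agonist 54-4 at its EC80 concentration; on the % scale 0 is the no-effect control and ±100 the full control effect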
Target sequence (Q9GZU1 whole entry, looked up): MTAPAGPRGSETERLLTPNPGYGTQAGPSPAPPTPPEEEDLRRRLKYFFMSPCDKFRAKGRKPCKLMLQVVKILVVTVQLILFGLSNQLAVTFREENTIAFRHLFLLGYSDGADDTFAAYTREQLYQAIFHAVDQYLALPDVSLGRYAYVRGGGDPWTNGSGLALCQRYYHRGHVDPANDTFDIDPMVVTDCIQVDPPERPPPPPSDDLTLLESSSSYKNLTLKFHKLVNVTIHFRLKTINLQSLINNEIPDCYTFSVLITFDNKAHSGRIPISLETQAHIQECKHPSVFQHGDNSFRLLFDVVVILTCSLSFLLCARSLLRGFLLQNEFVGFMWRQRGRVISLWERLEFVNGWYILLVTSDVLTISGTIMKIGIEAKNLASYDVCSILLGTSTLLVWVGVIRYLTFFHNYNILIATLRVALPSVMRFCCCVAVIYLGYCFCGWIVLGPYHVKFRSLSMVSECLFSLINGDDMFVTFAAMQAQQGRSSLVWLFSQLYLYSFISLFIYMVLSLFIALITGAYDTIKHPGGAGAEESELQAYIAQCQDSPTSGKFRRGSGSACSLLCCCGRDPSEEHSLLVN
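TRPML1-DL cells, Tet-induced overnight (~16 h, 37 °C) at 1,500 cells/well, were loaded with Ca8 no-wash dye plus quencher for 45-90 min at room temperature. Compounds were pinned during FDSS kinetic reading; agonist 54-4 at EC80 (4 uM final) then added.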
TRHR enhancer = qHTS for Small Molecule Agonists and Allosteric Enhancers of Human TRH Receptor: Primary Screen for Enhancers; TRHR cells, fluo-8 calcium fluorescence, EC20 TRH enhancement; enhancement, % at 2 µM; Thyrotropin-releasing hormone receptor (Homo sapiens), P34981; 360,000 tested, 0.66% active; AID 493056, 2011; in the data active means enhancement above about 30%; further: 0% is about no effect
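TRHR-expressing cells loaded with fluo-8 calcium dye were read kinetically (ex 480/em 530) during compound addition, then stimulated with an EC20 of TRH (10 nM final). Enhancement of the Gq-mediated intracellular calcium response was scored.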
TRPML1 ag = qHTS for Agonists of the Human Mucolipin Transient Receptor Potential 1 (TRPML1); activation, % (concentration not given with the values); Mucolipin-1 (Homo sapiens), Q9GZU1; TRPML1-expressing cells, Ca2+ dye fluorescence, FDSS; 410,000 tested, 0.12% active; in the data active means activation above about 50%; inconclusive means mostly about 30% to 49%; further: 0% is about no effect
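TRPML1-DL cells, Tet-induced overnight (~16 h, 37 degrees C), loaded 45-90 min at room temperature with Ca8 no-wash calcium dye plus quencher. FDSS fluorescence: 10 s baseline, compound pin-transfer, 110 s agonist read, then EC80 54-4 (4uM final) and 110 s antagonist read.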
TSG101-PTAP inh = qHTS Assay for Iinhibitors of HIV-1 Budding by Blocking the Interaction of PTAP/TSG101 | Tumor susceptibility gene 101 protein (Homo sapiens), Q99816 | Fluorescence polarization, FITC-PTAP peptide / Tsg101 binding | Potency, µM (doses to about 115 µM), for inactives: top-dose activity change, negative = inhibition, most hits filed as inhibitors | 340,000 tested, under 10 active | AID 493005, 2010; active means well fitted inhibition curve with a large enough effect in the main read-out, with a control signal flat, not every such curve was filed as active; inconclusive means small, poorly fitted or top-dose-only effect, or effect the other way, or a change in a side signal; inactive means no such curve, though single readings can be large or run the other way; further: potency means the concentration at half of the fitted maximal effect; % of control where 0% means no effect
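Compounds were pin-transferred onto Tsg101 binding domain (10 uM final) in HEPES pH 7.5 buffer, then FITC-PTAP peptide was added at 50 nM final. After 20 min at RT, polarization reported peptide displacement across a qHTS concentration series.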
* = called active by the depositor; ? = inconclusive; nt = no result shown.

SMILES	TRHR agonist	TRPML1 inh	TRHR enhancer	TRPML1 ag	TSG101-PTAP inh
c1cc(C2CCN(Cc3nc(-c4ccc5c(c4)OCO5)no3)CC2)ccn1	0.6	-18.4	34.5*	0.7	-0.1%
Cc1c([N+](=O)[O-])cnc2ccccc12	nt	nt	nt	-0.7	nt
COc1ccc(NC(=O)CN(C)C(=O)c2cccc3ccccc23)cc1	0.1	-1.9	-0.2	-0.5	-0.3%
COCC(=O)N(Cc1cc2cc(C)ccc2[nH]c1=O)c1ccc(C)c(C)c1	0.1	-5.3	30.8*	0.9	2.1%
O=[N+]([O-])c1ccc(Sc2nc3ccccc3o2)c([N+](=O)[O-])c1	-1.3	1.5	30.2*	-0.5	nt
COc1cc(OC)cc(-c2nnc(SCC(=O)N3CCOCC3)o2)c1	-0.2	-7.8	-5.8	1.1	-5.5%
COc1ccc(NC(=O)CN(C)C(=O)c2ccccc2OC)cc1	0.7	-2.3	35.3*	-0.6	0.1%
CC(OC(=O)/C(C#N)=C/c1ccc(N(C)C)cc1)C(=O)N(C)c1ccccc1 (configuration not stated)	48.6*	-19.0	23.8	?	?
O=C(O)c1ccc(Nc2nc3ccccc3nc2NS(=O)(=O)c2ccc(F)cc2)cc1	0.0	-19.1	-6.3	-0.6	-6.8%
COc1cc(N(C)C)c(OC)cc1/C=C1\Cc2ccccc2C1=O	nt	nt	nt	78.2*	nt
C=CCNC(=O)c1onc(CSc2cccc3ccccc23)c1C(=O)O	-0.1	-14.7	32.5*	-1.1	-0.1%
Cn1c(=O)n(C)c2cc(NS(=O)(=O)c3ccccc3)c(NCc3ccccc3)cc21	-0.1	-5.4	30.1*	2.6	nt
CC(=O)Nc1ccc(NC(=O)C(C)OC(=O)/C(C#N)=C/c2ccc(N(C)C)cc2)cc1 (configuration not stated)	23.8	2.7	-2.2	26.0	?
O=Cc1cc2c3c(c1)CCCN3CCC2	nt	nt	nt	0.1	nt
COC(=O)c1ccc(NC(=O)COC(=O)c2nc3nccc(C)n3n2)cc1	0.8	28.2	32.5*	-0.4	-3.1%
C1NNCC12CNNC2	nt	nt	nt	-0.5	nt
COc1ccc(NC(=O)C(C)N(c2ccccc2)S(C)(=O)=O)cc1 (configuration not stated)	-1.0	6.7	5.3	-0.7	nt
COc1ccc(S(=O)(=O)N2CCN(Cc3ccccc3)CC2)cc1OC	0.1	18.3	35.3*	-0.6	0.5%
O=[N+]([O-])c1ccc(/C=C2\C=C(C(O)c3ccc([N+](=O)[O-])cc3)c3ccccc32)cc1 (configuration not stated)	nt	nt	nt	-0.3	nt
Clc1ccc(C2=Nn3c(nnc3-c3n[nH]c4c3CCC4)SC2)cc1Cl	0.3	8.6	35.5*	1.5	-7.0%
CCCCN(C)CCCNC(=O)c1cc(=O)[nH]c2ccc(S(=O)(=O)N3CCCCC3)cc12	0.1	-8.3	53.3*	0.8	nt
O=C1CC(c2nc3ccccc3[nH]2)CN1c1cccc(Cl)c1 (configuration not stated)	-0.5	-2.3	1.1	-0.5	nt
O=C(O)c1ccccc1-c1c2cc(I)c(=O)c(I)c-2oc2c(I)c(O)c(I)cc12	nt	-89.8*	nt	177.5*	?
CCn1c(C)nc2cc(C(=O)n3cc(C(=O)c4cc(F)ccc4O)cn3)ccc21	1.0	nt	30.2*	nt	nt
Cc1ccc(OCCN2CCCC2)cc1	0.0	-4.6	33.0*	0.2	-4.0%
CCN1CCc2c(sc(NC(=O)c3ccc(S(=O)(=O)N(C)c4ccccc4)cc3)c2C(=O)NC)C1	47.7*	0.4	7.2	60.7*	?
Cc1cc[n+](CC(=O)c2cccc([N+](=O)[O-])c2)c2ccccc12	1.3	nt	34.2*	nt	-5.6%
Cc1ccccc1CC(=O)NC1CCCCCC1	-0.1	-54.4*	-1.9	1.2	-0.8%
